Compounds without any hit were thinned out: in the full panel of roughly 79,000, 15% have a hit. Activity calls are given as the source filed them. No stated cut-off is given here; in the data, active means growth inhibition above about 70%; inactive means the rest.
Legend:
[1] = NCI Yeast Anticancer Drug Screen. Data for the rad52 strain (AID 147);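 further: 0% = growth of vehicle-treated control cultures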; conditions: S. cerevisiae rad52 mutant growth inhibition, stronger effect = higher value
Procedure, shortened: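 Growth of repair-deficient yeast cells was compared between compound-treated and vehicle-treated cultures to give percent inhibition.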

[2] = NCI Yeast Anticancer Drug Screen. Data for the wt1 strain (AID 149);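 further: 0% = growth of vehicle-treated wt1 cultures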; conditions: S. cerevisiae wt1 strain (SPY 50644) growth inhibition, stronger effect = higher value
Procedure, shortened: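 The wt1 strain was treated with compounds, and growth was compared with vehicle-treated cultures to give inhibition.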

[3] = NCI Yeast Anticancer Drug Screen. Data for the rad50EPP+ strain (AID 151);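 further: 0% = growth of vehicle-treated control cultures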; conditions: S. cerevisiae rad50 mutant strain, stronger effect = higher value
Procedure, shortened: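 Measured: growth inhibition of rad50EPP+ yeast. Reference: vehicle-treated controls. Screen uses strains with defined genetic alterations in DNA damage repair or cell cycle control.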

[4] = NCI Yeast Anticancer Drug Screen. Data for the mgt1 strain (AID 153); conditions: S. cerevisiae mgt1 mutant growth inhibition, stronger effect = higher value
Procedure, shortened: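 Compounds were applied to mgt1 mutant yeast, and growth was then compared against vehicle-treated control cultures to give percent inhibition.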

[5] = NCI Yeast Anticancer Drug Screen. Data for the rad50 strain (AID 155);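 further: 0% = growth of vehicle-only cultures of the same strain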; conditions: S. cerevisiae rad50 strain growth inhibition, stronger effect = higher value
Procedure, shortened: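 Cells are treated with compound, grown, and their growth is then scored against vehicle-only cultures of the same repair-deficient yeast strain.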

[6] = NCI Yeast Anticancer Drug Screen. Data for the mec2-1 strain (AID 157); conditions: S. cerevisiae mec2-1 strain, stronger effect = higher value
Procedure, shortened: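 Compounds were applied to mec2-1 yeast cells. Their growth was then compared with that of vehicle-treated cultures to give growth inhibition.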

[7] = NCI Yeast Anticancer Drug Screen. Data for the rad14 strain (AID 159);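 further: 0% = growth of vehicle-treated control cultures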; conditions: S. cerevisiae rad14 strain growth inhibition, stronger effect = higher value
Procedure, shortened: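 Readout: yeast growth inhibition, referenced to vehicle-only cultures. Strain bears a defined alteration in DNA damage repair.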

[8] = NCI Yeast Anticancer Drug Screen. Data for the sgs1 mgt1 strain (AID 161);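 further: 0% = growth of cultures given vehicle only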; conditions: S. cerevisiae sgs1 mgt1 strain, stronger effect = higher value
Procedure, shortened: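 Yeast cells carrying a defined DNA-repair defect were exposed to test compounds. Growth inhibition was measured relative to vehicle-treated controls.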

[9] = NCI Yeast Anticancer Drug Screen. Data for the cln2 rad14 strain (AID 165);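 further: 0% = growth equal to vehicle treated cultures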; conditions: S. cerevisiae cln2 rad14 strain, stronger effect = higher value
Procedure, shortened: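 Strain: cln2 rad14 yeast, altered in cell cycle control and DNA damage repair. Read-out: growth inhibition vs vehicle.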

[10] = NCI Yeast Anticancer Drug Screen. Data for the bub3 strain (AID 167); conditions: S. cerevisiae bub3 mutant strain, stronger effect = higher value
Procedure, shortened: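 Part of a panel of yeast mutants defective in DNA damage repair or cell cycle regulation. Each strain is grown with compound, and inhibition is calculated relative to solvent-treated cultures.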

[11] = NCI Yeast Anticancer Drug Screen. Data for the wt2 strain (AID 169);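 further: 0% = growth of vehicle-treated yeast cultures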; conditions: S. cerevisiae wt2 strain growth inhibition, stronger effect = higher value
Procedure, shortened: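 Growth of compound-treated yeast is measured and expressed as inhibition relative to vehicle-only controls.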

[12] = NCI Yeast Anticancer Drug Screen. Data for the mlh1 strain (AID 171);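 further: 0% = growth of vehicle-treated control cultures of the same strain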; conditions: S. cerevisiae mlh1 strain growth inhibition, stronger effect = higher value
Procedure, shortened: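 Test agents were incubated with yeast bearing a defined DNA damage repair or cell cycle control alteration; values are growth inhibition normalised to vehicle-treated cultures.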

[13] = NCI Yeast Anticancer Drug Screen. Data for the sgs1 strain (AID 173);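 further: 0% = growth of vehicle-only control cultures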; conditions: S. cerevisiae sgs1 mutant, stronger effect = higher value
Procedure, shortened: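 Strain with an altered DNA repair or cell cycle pathway exposed to compound. Growth then measured. Value = inhibition versus vehicle control.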

[14] = NCI Yeast Anticancer Drug Screen. Data for the mlh1 rad18 strain (AID 175); conditions: S. cerevisiae mlh1 rad18 strain growth inhibition, stronger effect = higher value
Procedure, shortened: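 A repair-deficient yeast strain is exposed to test compound, and growth is scored relative to vehicle-treated controls.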

[15] = at 5.0 µM (retest, dose inferred, filed as 0.5)
[16] = at 50.0 µM (retest, dose inferred, filed as 5.0)

Measured: growth inhibition

COc1ccc2oc(-c3ccc(Cl)cc3)c(N3CCN(C)CC3)c2c1
inactive: [1]; at 1.2 µM -1% | [1]; at 3.7 µM 0% | [2]; at 1.2 µM -1% | [2]; at 3.7 µM -3% | [2]; at 11.0 µM 30% | [3]; at 1.2 µM -1% | [3]; at 3.7 µM -4% | [3]; at 11.0 µM 28% | [4]; at 1.2 µM -2% | [4]; at 3.7 µM -1% | [5]; at 1.2 µM -3% | [5]; at 3.7 µM 0% | [5]; at 50.0 µM 56.3% | [6]; at 1.2 µM -3% | [6]; at 3.7 µM -3% | [6]; [15] 9% | [6]; at 50.0 µM 54.7% | [7]; at 1.2 µM 0% | [7]; at 3.7 µM 13% | [8]; [15] 23% | [8]; at 50.0 µM 58.5% | [9]; [15] 17% | [10]; at 1.2 µM -3% | [10]; at 3.7 µM -6% | [10]; [15] 17% | [10]; at 50.0 µM 62.1% | [11]; at 1.2 µM 0% | [11]; at 3.7 µM -3% | [12]; at 1.2 µM -2% | [12]; at 3.7 µM 0% | [13]; at 1.2 µM -1% | [13]; at 3.7 µM 0% | [14]; [15] 59% | [14]; at 50.0 µM 51.5%
active: [1]; at 11.0 µM 91% | [1]; at 33.0 µM 98% | [1]; at 100.0 µM 99% | [2]; at 33.0 µM 99% | [2]; at 100.0 µM 99% | [3]; at 33.0 µM 99% | [3]; at 100.0 µM 99% | [4]; at 11.0 µM 99% | [4]; at 33.0 µM 100% | [4]; at 100.0 µM 99% | [5]; [15] 79% | [5]; at 11.0 µM 94% | [5]; at 33.0 µM 99% | [5]; [16] 99% | [5]; at 100.0 µM 99% | [6]; at 11.0 µM 87% | [6]; at 33.0 µM 98% | [6]; [16] 100% | [6]; at 100.0 µM 99% | [7]; at 11.0 µM 99% | [7]; at 33.0 µM 99% | [7]; at 100.0 µM 99% | [8]; [16] 100% | [9]; [16] 98% | [9]; at 50.0 µM 99.5% | [10]; at 11.0 µM 98% | [10]; at 33.0 µM 99% | [10]; [16] 99% | [10]; at 100.0 µM 99% | [11]; at 11.0 µM 97% | [11]; at 33.0 µM 99% | [11]; at 100.0 µM 99% | [12]; at 11.0 µM 90% | [12]; at 33.0 µM 99% | [12]; at 100.0 µM 99% | [13]; at 11.0 µM 96% | [13]; at 33.0 µM 99% | [13]; at 100.0 µM 99% | [14]; [16] 99%
